From PubChem
Abeta rescue: restores growth of yeast expressing A-beta42 peptide | yeast expressing A-beta42, growth rescue, OD600, 48 h; response scale: 0% DMSO, 100% iron-clioquinol control | Potency, µM (doses to about 46.1 µM), most hits filed as activators | 410,000 tested, 0.063% active | AID 1347071; further: potency means the concentration at half of the fitted maximal effect; nearly all actives have a fitted effect of over 55% in size
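Yeast A-beta toxicity model in growth medium with pinned compounds, 48 h at 30 C; growth read as absorbance at 600 nm. Normalized to FeCl3/clioquinol equimolar mix (positive) and DMSO (negative).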
aSyn yeast inh: inhibitors of alpha-synuclein toxicity in yeast. Yeast expressing alpha-synuclein, growth rescue, BacTiter-Glo, 24 h. Potency, µM (top dose mostly 46.1 µM), without a hit: at the top dose growth rescue (activation), hits mostly activators. 370,000 tested, 0.14% active; further: potency means the concentration at half of the fitted maximal effect; % of control where 0% means no effect; nearly all actives have a fitted effect of over 65% in size
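Galactose-induced alpha-syn yeast (OD600=0.02, raffinose-pregrown) + pinned cpd, 24 hr, 30 deg C; growth by BacTiter-Glo luminescence. Growth restoration scores as activation.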
pAkt inh: blocks phosphorylation of Akt. Neuro2A IGF-stimulated pAkt S473 HTRF, 20 min; stronger effect = lower value. activity change, % for hits at 50 µM. 360,000 tested, 0.32% active. AID 651550; in the data active means activity change below about -80%; inconclusive means mostly about -51% to -80%; further: on the % scale 0 is the no-effect control and ±100 the full control effect
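Single-point screen (50 µM final compound) in Neuro2A cells stimulated 20 min with 6 nM IGF at 37 deg C. After lysis, Ser473-phosphorylated Akt read by HTRF (ex 330 nm, em 615/665 nm) as the 665/615 ratio.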
FUS suppressor: FUS proteinopathy suppression in yeast. AID 1347120. 390,000 tested, 0.24% active. Potency, µM (top dose mostly 76.6 µM), actives largely listed as activators. S. cerevisiae FUS-expressing, growth rescue, OD600, 24 h;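 further: potency means the concentration at half of the fitted maximal effect; plate controls were DMSO vehicle for no effect and reference control for full effect; nearly all actives have a fitted effect of over 55% in size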
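Absorbance at 600 nm, taken 24hr after compound addition, measured rescue of FUS-yeast growth at 30C. Induction used 2% galactose with seeding at OD 0.005. Controls: CP55940 from 92uM final, DMSO only.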
TDP43 rescue: rescues yeast growth from TDP-43 toxicity. AID 652104. 410,000 tested, 1.8% active. TDP-43 expressing yeast growth rescue, BacTiter-Glo, 24 h. Potency, µM (highest dose often 46.1 µM), for inactives: at the top dose growth rescue (activation), actives largely listed as activators; further: potency means the concentration at half of the fitted maximal effect; % of control where 0% means no effect; nearly all actives have a fitted effect of over 50% in size
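Readout is BacTiter-Glo luminescence of cell growth, so inhibitors register as activators. TDP-43-expressing yeast at OD600=0.02 in galactose medium, after raffinose pregrowth to mid-log, were incubated with compound for 24 hr at 30 deg C.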
* = called active by the depositor; i = inactive; ? = inconclusive; . = not tested or not shown; [ ] = remark or other dose. Sampled rows, rich in hits. Any-hit rate of the full collection: about 2.3%. Unless noted, the call rests on the fitted dose curve; in most records, active means well fitted curve in the direction sought with a large enough effect; inconclusive means small, poorly fitted or top-dose-only effect, or another doubt; inactive means no such curve, though single readings can be large; an effect the other way counts as inactive or inconclusive.

SMILES | Abeta rescue | aSyn yeast inh | pAkt inh | FUS suppressor | TDP43 rescue
Cc1ccc(S(=O)(=O)N(C)CC(O)Cn2c3ccccc3c3ccccc32)cc1 (configuration not stated) | i | 17.7% | -113.6%* | i | 22.9%
CCSc1nnc(-c2ccncc2)o1 | i | -1.1% | i | i | -2.5%
COCCCNC(=O)Cc1c(C)c2c(cc(C)c3c(C(C)(C)C)coc32)oc1=O | i | -0.6% | i | 31.6µM* | 3.8%
Cc1nc2ccccn2c(=O)c1NC(=O)c1ccc(C(F)(F)F)cc1 | i | . | . | i | 0.4%
CCc1nc2ccc(C(=O)N3CCN(c4ccccc4)CC3)cc2nc1CC | i | 7.8% | i | ? | ?
O=C(COc1ccccc1)NNc1nc2c(F)cccc2s1 | i | 0.9% | i | i | 11.2%
O=C1/C(=C/c2ccncc2)SC(=S)N1C1CCS(=O)(=O)C1 (configuration not stated) | i | 0.1% | i | i | 12.6µM*
Cc1ccccc1-c1cc2nc(NCc3ccccc3)n(C)c(=O)c2s1 | i | ? | . | 28.2µM* | ?
COc1ccc(C2=NN3C(C2)c2ccccc2OC32C(=O)N(C)c3ccccc32)cc1 (configuration not stated) | i | 5.3% | i | ? | 22.4µM*
CCN1CCN(CCOc2ccccc2OCc2ccccc2)CC1 | i | -4.9% | i | i | -5.8%
Cc1ccc(-n2c(SCC(=O)c3ccc(O)c(O)c3)nnc2-c2ccccc2)cc1 | . | . | . | 7.94µM* | .
O=C(c1ccco1)N1N=C(c2cccs2)CC1c1ccccc1O (configuration not stated) | i | 19.1% | i | . | 11.5%
COc1cc(C)c(S(=O)(=O)NCc2ccc3c(c2)OCO3)cc1C | i | ? | i | i | 15.8µM*
CC1(Cc2cccc(C(N)=O)c2)C(=O)Nc2c(Cl)cccc21 (configuration not stated) | i | 0.2% | i | i | 23.7%
CCN(CC)C(=S)SCC(=O)Nc1ccc(F)cc1 | i | 8.3% | i | i | 14.1µM*
O=C(Nc1ccccc1Cl)N1CCCN(c2nc(-c3ccccc3)ns2)CC1 | i | 16.3% | i | i | 0.0%
COc1ccc(CNC(=O)c2ccc(CSc3nc4ccncc4n3Cc3ccccc3F)cc2)cc1 | i | . | . | i | -2.3%
Cc1cc(C)c(/C=C/c2onc(C)c2S(=O)(=O)N2CCC(C(=O)NCc3ccccc3Cl)CC2)c(C)c1 | i | . | . | i | 28.3%
O=C(NCCc1ccccc1Cl)C1CCN(c2nc3ccccc3nc2C(F)(F)F)CC1 | i | . | . | i | -15.8%
Fc1c(F)c(F)c(CSc2nc3ccccc3[nH]2)c(F)c1F | i | -11.3% | i | i | 11.2µM*
Cc1cc(C)cc(OCCCC(=O)O)c1 | i[9.22 µM] | 14.0% | -105.5%* | i | ?
CCCCN(Cc1cc2cc(OC)ccc2[nH]c1=O)C(=O)c1ccco1 | i | -7.9% | -92.7%* | i | -11.6%
CCC1CCCCN1C(=S)NC(=O)c1cc(Br)ccc1Cl (configuration not stated) | 11.2µM* | ? | i | i | 28.2µM*
C#CCOCCOCCOCCNc1nc(N2CCN(C(=O)CCCCCCCCCCNC(=O)[C@H](CCCCN)n3cc(C)nn3)CC2)nc(N2CCN(C(=O)CCCCCCCCCCNC(=O)[C@@H]([C@H](C)O)n3cc(C)nn3)CC2)n1 | i | -0.2% | i | 11.2µM* | 5.4%
COc1ccc2cc(C3=CCCC3(C)C(=O)O)ccc2c1 (configuration not stated) | i | -37.6% | i | i | 3.55µM*
SMILES | Abeta rescue | aSyn yeast inh | pAkt inh | FUS suppressor | TDP43 rescue
CC(=O)Nc1ccc(-c2sc(Nc3cccc4ccccc34)n[n+]2-c2ccccc2)cc1 | i | 18.5% | i | 31.6µM* | -4.5%
O=C(C1CCCCC1)N(Cc1cccnc1)c1nc2ccc(F)cc2s1 | i | . | . | i | ?
CC(O)(c1ccccc1)c1nc(-c2cccc(C#N)c2)cs1 (configuration not stated) | ? | -0.9% | i | i | 20µM*
O=C(NC1=NCCS1)c1cc(-c2ccc(F)cc2)nc2ccccc12 | i | -33.4% | i | . | 8.6%
Cn1ncc2c(Nc3cc(C(F)(F)F)ccc3Cl)ncnc21 | i | . | . | i | 14.1µM*
COc1ccc2oc(C(=O)N3CCCc4ccccc43)c(C)c2c1 | i | -15.2% | i | i | 15.8µM*
COc1nc(NC23CC4CC(CC(C4)C2)C3)nc(OC)n1 | i | 12.5% | i | i | 14.1µM*
Cc1ccc(Cc2c(-c3ccco3)nc3c(C)cc(Br)cn23)cc1 | i | 13.9% | i | i | ?
NC(=O)C1CCN(C(=O)c2ccc3c(c2)N(Cc2cccc(Cl)c2)C(=O)c2ccccc2S3=O)CC1 (configuration not stated) | i | . | . | i | -1.0%
Cc1ccc(OCC(=O)Nc2ccc3c(c2)OCCO3)cc1C | i | -0.3% | i | i | -12.9%
CCOc1ccccc1NC(=O)c1c(NCc2cccs2)sc2c1CCCCC2 | ? | . | . | ? | 14.8%
O=C1COc2ccccc2N1Cc1ccccc1Cl | i | 15.0% | i | i | 22.4µM*
COc1cc(C2C(C#N)=C(N)N(Nc3ccccc3)C3=C2C(=O)CC(C)(C)C3)ccc1OCc1cccc(F)c1 (configuration not stated) | i | -5.0% | -91.9%* | ? | -24.2%
CC(C)NS(=O)(=O)c1ccc(OCC(=O)N2CCN(c3cccc(Cl)c3)CC2)cc1 | i | . | . | i | 10.7%
CCCC1(C)C(C#N)(C#N)C1(C#N)C#N | . | 14.6µM* | . | . | .
COc1ccc(-n2nc(C(=O)NCc3ccc(F)cc3Cl)c3c4ccccc4n(C)c3c2=O)cc1Cl | i | . | . | i | 3.0%
